High-throughput results from PubChem.
In the library only some 2.1% were active in any assay of this set; here they are far more common.
EP2 modulator – modulates human prostaglandin E2 receptor EP2 signaling; P43116; EP2-expressing cells, cAMP HTRF FRET, PGE2 co-stimulation; induction, % at 25 µM; actives 0.83% (n = 260,000); AID 940;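 active = compounds whose cAMP rise, as percent of the full-agonist control response, exceeds 60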;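 note: rat C6 glioma line stably carrying human EP2 under a CMV promoter; the protocol text gives 20 µM as final concentration; 100% = response of wells given 1 µM PGE2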
CHT inh – inhibits the human high affinity choline transporter; CHT-expressing cells, membrane potential dye, choline response; hits give low values; actives 0.86% (n = 310,000); Q9GZV3; AID 488975; B-score at 10 µM;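 active = B-score over 3 SD under the library average, and starting fluorescence ratio not unusually high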;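 note: choline stimulus applied at its EC90 after an EC20 pre-addition; B-score computed on integrated fluorescence ratio after choline addition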
Target sequence (Q9GZV3 whole entry, looked up): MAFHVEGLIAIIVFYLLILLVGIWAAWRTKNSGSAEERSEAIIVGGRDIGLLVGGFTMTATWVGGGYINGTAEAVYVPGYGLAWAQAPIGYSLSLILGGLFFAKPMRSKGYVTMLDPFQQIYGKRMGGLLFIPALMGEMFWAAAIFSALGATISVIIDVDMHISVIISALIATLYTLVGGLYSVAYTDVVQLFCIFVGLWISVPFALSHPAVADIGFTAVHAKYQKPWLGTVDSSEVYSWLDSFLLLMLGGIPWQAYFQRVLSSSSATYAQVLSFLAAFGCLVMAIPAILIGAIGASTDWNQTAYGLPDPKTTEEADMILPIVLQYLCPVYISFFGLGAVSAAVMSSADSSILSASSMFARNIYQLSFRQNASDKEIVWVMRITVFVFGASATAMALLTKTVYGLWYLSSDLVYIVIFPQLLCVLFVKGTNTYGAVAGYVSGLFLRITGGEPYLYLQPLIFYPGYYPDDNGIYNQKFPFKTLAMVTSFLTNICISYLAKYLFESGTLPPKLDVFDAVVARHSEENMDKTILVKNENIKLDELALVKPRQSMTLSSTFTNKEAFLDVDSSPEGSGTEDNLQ
EP2 antag – EP2 receptor (human) inhibition; P43116; C6 glioma cells expressing human EP2, cAMP TR-FRET; cells stimulated with saturating PGE2; inhibition, % at 25 µM; actives 0.52% (n = 260,000);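 active = percent inhibition above 40 after rounding to a whole number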;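 note: rat C6 glioma host cells with rolipram phosphodiesterase inhibitor present; the protocol text gives 20 µM as final concentration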
CHT PAM – allosterically activates the human high affinity choline transporter. Q9GZV3. CHT-expressing cells, membrane potential dye, choline EC20; hits give high values; LV-AA mutant CHT in HEK293 cells. B-score at 10 µM. actives 0.49% (n = 310,000). AID 488977;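 active = initial fluorescence not abnormally high and integrated response B-score, plate-corrected, over 3 SD above library mean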
* marks the source's active call; other numbers are inactive results; i = inactive; nt = no result given; ! = a repeat was not active.

SMILES | EP2 modulator | CHT inh | EP2 antag | CHT PAM
CC12CCC(=O)C=C1CCC1C2CCC2(C)C(O)CCC12 (stereo unspecified) | 4 | i | 10 | i
Cc1cc2occ(CC(=O)N(CCN(C)C)C3CCN(C)CC3)c2cc1C | -60 | nt | 3 | nt
Cc1nc2ccccc2cc1C[N+]12CN3CN(CN(C3)C1)C2 | 6 | nt | 50* | nt
O[C@H](CN1CC1)[C@@H](O)CN1CC1 | 22 | nt | 42* | nt
C[C@@]12CC[C@@H]3[C@H](CCC4=CC(=O)CC[C@H]43)[C@H]1CC[C@H]2OC1(O)C(=O)c2ccccc2C1=O | -40 | nt | 64* | nt
CC1=CC(=O)c2c(O)cccc2C1=O | -34 | nt | 79* | nt
CC1=NN(c2ccccc2)C(=O)[C@H]1N=Nc1ccc([As](=O)(O)O)c(O)c1 | 46 | nt | 43* | nt
CN1C(=O)COc2c(C(=O)NC3CN4CCC3CC4)cc(Cl)cc21 (stereo unspecified) | nt | i | 10 | 8.9*
O=C1NC(=S)NC(=O)C1=Cc1cccc2cc3ccccc3cc12 | -42 | nt | 98*! | nt
C=CCSc1nc2ccccc2c(=O)n1-c1ccccc1C | 78* | nt | 5 | nt
CCNC(=O)[C@H]1O[C@@H](n2cnc3c(N)ncnc32)C(O)[C@H]1O (stereo partly specified) | 16 | nt | 9 | nt
CC(=O)OC1=CC2=CC[C@H]3[C@@H]4CCC(=O)[C@@]4(C)CC(=O)[C@]3(S)[C@]2(C)CC1 | -1 | nt | 63* | nt
CCCCn1c(=O)c(C(=O)NCc2ccc(Cl)cc2)c(O)c2ccccc21 | nt | i | nt | i
C[N+]1([O-])[C@@H]2CC(OC(=O)[C@@H](CO)c3ccccc3)C[C@H]1[C@H]1O[C@H]12 (stereo partly specified) | 29 | nt | 49* | nt
NS(=O)(=O)c1ccc(-c2ccc([As](=O)(O)O)cc2)cc1 | 19 | nt | 45* | nt
Cc1cccc(N2C(=O)NC(=O)/C(=C\c3ccc4c(c3)CCCN4Cc3ccccc3)C2=O)c1 | -28 | i | 9 | i
CC(C)[C@]1(O)[C@@H](OC(=O)c2ccc[nH]2)[C@@]2(O)[C@@]3(C)C[C@]4(O)O[C@@]5([C@H](O)[C@@H](C)CC[C@@]35O)[C@@]2(O)[C@@]41C | 6 | nt | 51* | nt
COc1ccc2c(c1)/C(=C/c1cnc[nH]1)C(=O)N2 | 14 | i | 8 | 8.8*
C=C(C)COc1cccc(CN2C3CCC2CC(O)(c2nccn2C)C3)c1 (stereo unspecified) | -23 | nt | 4 | nt
COc1c(C)cccc1CN1C2CCC1CC(O)(c1cccc(F)c1)C2 (stereo unspecified) | -78 | nt | 12 | nt
COc1ccc(CN2CCN(C(=O)COc3ccc(C)cc3)CC2)cc1OC | -36 | nt | 10 | nt
O=P(O)(OP(=O)(O)c1ccccc1)c1ccccc1 (tested in a mixture with another compound) | 33 | nt | 49* | nt
CN(C)c1ccc(C=C2C(=O)NC(=S)NC2=O)cc1[N+](=O)[O-] | -19 | i | 8 | i
Cc1ccc(C=C2C(=O)NC(=S)NC2=O)o1 | -106 | nt | 114* | nt
Cc1nc(-c2ccc(F)cc2)c(CC(=O)N2CCCCC2CN2CCCCC2)s1 (stereo unspecified) | -12 | nt | 9 | nt
SMILES | EP2 modulator | CHT inh | EP2 antag | CHT PAM
O=C1NC(=O)C(=Cc2ccc(-c3cc(Cl)ccc3[N+](=O)[O-])o2)C(=O)N1 | -59 | nt | 42* | nt
c1cncc(CNCC2CCCCC2)c1 | -2 | nt | 7 | nt
CC[C@H]1CN2CCc3cc(OC)c(OC)cc3[C@@H]2C[C@@H]1C[C@H]1NCCc2c1[nH]c1ccc(O)cc21 | -25 | nt | 61* | nt
C/C=C(\C)C(=O)OC1C(C)=C2C(C1OC(=O)CCCCC)C(C)(OC(C)=O)CC(OC(=O)CCC)C1(O)C2OC(=O)C1(C)O (stereo unspecified) | -1 | i | 20 | 8*
Cn1c(=O)c2[nH]cnc2n(C)c1=O.[CH2-][C@H](Cc1cccc2cc(C(=O)O)c(=O)oc12)OC.[Hg].[OH-] | 29 | nt | 59* | nt
CN(C)C(=S)SSC(=S)N(C)C | -37 | i | 125* | i
CCNc1cc(N2CCNCC2)ccc1[N+](=O)[O-] | 4 | i | 7 | 7.3*
CCOC(=O)c1cn2nc(OP(=S)(OCC)OCC)cc2nc1C | 45 | i | 10 | i
NS(=O)(=O)c1ccc(CC(=O)N2CCCCC2CN2CCCCC2)cc1 (stereo unspecified) | 6 | nt | 0 | nt
